Drawing on PubChem BioAssay AID488908 (National Center for Advancing Translational Sciences (NCATS), 2010), this text covers Potency for 40 molecules.

Where “and” joins values, the source holds several entries; their conditions need not be identical. Equal values may be shown once. Records with an inconclusive call do not appear. Entries that show only a call come without a potency. Calls of active or inactive are those of the source. Calls come from the whole dose curve; as a rule, active = well fitted inhibition curve with a large enough effect; inconclusive = small, poorly fitted or top-dose-only effect; inactive = flat fitted curve, though single readings scatter.

This experiment in a line: Secondary Assay for lipid storage modulators: Cytotoxcity for probe SAR. Conditions: Drosophila S3 cells viability, CellTiter-Glo luminescence, 24 h, with oleic acid added (1 µL, 400 µM); series mostly up to 46.1 µM. The source says: NIH Molecular Libraries Probe Production Centers Network [MLPCN] NIH Chemical Genomics Center [NCGC] MLPCN Grant: 1 R03 MH085686-01 Assay Submitter (PI): Beller, Mathias; Max-Planck-Institut fur Biophysikalische Chemie, Germany. NCGC Assay Overview: Storing lipids as a reservoir for energy or the anabolism of elementary metabolites is a common feature of probably all cells and is conserved from bacteria to humans. The universal cellular lipid storage organelle is the so-called lipid storage droplet (LD). Although ubiquitous, LDs share a simple structure composed of a hydrophobic core that harbors the storage lipids, which is shielded by a droplet-specific phospholipid monolayer to which proteins are attached. The current model of LD biogenesis involves an incorporation of the lipid core into the membrane leaflets of the endoplasmic reticulum (ER) followed by a subsequent budding-like maturation of a LD, which ultimately pinches off. Once released, LD volume can increase by localized lipogenesis or fusion of existing droplet. Storage lipids are re-mobilized enzymatically by lipase activity. Lipase regulation in the adipocyte is heavily studied and involves multiple components including catecholamine signaling, the LD-associated proteins Perilipin and comparative gene identification (CGI-58) and at least two lipases named hormone sensitive lipase (HSL) and adipocyte triglyceride lipase (ATGL). LD regulation outside of the adipocyte is poorly understood and only few components are known. However, there is an urgent need to learn more about ectopic fat depots as mislocalized storage of lipids, for example in the liver or muscle, is an eminent health problem associated with insulin resistance or the metabolic syndrome. We developed a laser-scanning cytometer assay to enable 1,536-well screening and combined the results of the small molecules screen with an RNAi database based on lipid storage. The compound was tested here for cytotoxcity using CellTiter-Glo.
Assay Protocol Summary: Cytotoxcity assay was performed with embryonic Drosophila S3 cells (Bloomington Drosophila Genomics Resource Center [DGRC]). We dispensed 4 uL of cells at 1.25 x 10^6 cells/mL into Greiner solid white 1,536-well plates with a bottle-valve solenoid-based dispenser (Aurora) to obtain 5,000 cells/well. A total of 23 nL of compound solution of different concentrations were transferred to the assay plates using a Kalypsys pin tool equipped with a 1,536-pin array containing 10-nL slotted pins (FP1S10, 0.457-mm diameter, 50.8 mm long; V&P Scientific). One microliter of oleic acid (400 uM) was added, and the plate was lidded with stainless steel rubber gasket lined lids containing pinholes. After 24 hrs of incubation at 24 degrees Celsius and 95% humidity, 4 uL of CellTiter-Glo (Promega) was added to the wells. Luminescence was detected on the Perkin Elmer ViewLux.
In the case of `O=C(O)c1cccc(-c2noc(-c3ccccc3F)n2)c1`, the Potency result was “inactive”. Turning to `O=C(NC1CCCc2c1cnn2-c1ccc(F)cc1F)C1CCCCC1` (stereo not given), the Potency is 0.791 µM (active).

In the case of `O=C(NC1CCCc2c1cnn2-c1ccc(F)cc1F)c1ccsc1` (stereo not given), the Potency was 3.97 µM (active).

Take `O=C(Nc1cccc2c1cnn2-c1ccc(F)cc1)c1ccccn1`: the Potency is 0.888 µM (active). Consider `CC1=C(C(=O)NC2CCCc3c2cnn3-c2ccc(F)cc2F)OCCO1` (stereo not given), for which the Potency was 0.996 µM (active). The entry for `Cc1csc(NC(=O)CSc2ncc(-c3ccccc3)n2Cc2ccco2)n1` is “inactive”. For the molecule `O=C(c1cc2sccc2n1Cc1ccccc1)N(CCc1ccc(O)c(O)c1)Cc1ccccc1`, the Potency entry was “inactive”.

In the case of `O=C(NC1CCCc2c1cnn2-c1ccc(F)cc1F)c1ccc2cc[nH]c2c1` (stereo not given), the Potency was 22.3 µM (active). For the molecule `O=C(NC1CCCc2c1cnn2-c1ccc(F)cc1F)c1cnccn1` (stereo not given), the Potency is 3.97 µM (active).

Take `O=C(NCCc1ccc2c(c1)OCO2)c1cc2sccc2[nH]1`: the Potency result is “inactive”. `CCOc1ccc(CCNC(=O)C2COc3ccccc3O2)cc1OCC` (stereo not given): the Potency entry was “inactive”. As for `Cc1ccc(NC(=O)c2ccc(CN3CCN(C)CC3)cc2)cc1Nc1nc(-c2cccnc2)cs1`, the Potency entry is “inactive”. As for `CN(C)Cc1ccc(-c2nc3cccc4c3n2CCNC4=O)cc1`, the entry is “inactive”. Regarding `COc1ccc(CCNC(=O)c2cc3sccc3n2Cc2ccccc2)cc1OC`, the Potency result is “inactive”. Take `O=C(Cc1cccs1)Nc1nc(-c2ccc(F)cc2)cs1`: the Potency result is “inactive”. As to `O=C(NC1CCCc2c1cnn2-c1ccc(F)cc1F)c1ccc(F)cc1` (stereo not given), the Potency is 14.1 µM (active). The entry for `COc1ccc(Cl)cc1NC(=S)N1CCN(c2ccccc2F)CC1` is “inactive”; for `CCOc1ccc(CCNC(=O)c2cccs2)cc1OCC` it is “inactive”; for `COc1ccc(-n2ncc3c2CCCC3NC(=O)c2cnc(C)cn2)cc1` (stereo not given) it is 15.8 µM (active). The entry for `CCOC(=O)C1CCN(C(=O)CNC(=O)Nc2ccccc2Cl)CC1` is “inactive”. As for `O=C(NC1CCCc2c1cnn2-c1ccc(F)cc1F)c1cnon1` (stereo not given), the entry is “inactive”; as for `CCOc1ccc(CCNC(=O)c2cc3sc(Cl)cc3n2CC)cc1OCC`, “inactive”; as for `O=C(NC1CCCc2c1cnn2-c1ccc(F)cc1F)c1ccc(C2(C(F)(F)F)N=N2)cc1` (stereo not given), 3.97 µM (active).

Turning to `CCn1c(-c2ccc(C)cc2)cnc1SCC(=O)Nc1nc(C)cs1`, the Potency entry is “inactive”.

With `O=C(NC1CCCCC1)NC1(C(=O)N2CCCC2)CCCCC1`, the Potency result is “inactive”. As to `CCOc1ccc(CCNC(=O)c2cccc(C(=O)c3ccccc3)c2)cc1OCC`, the Potency result was “inactive”. The entry for `CCOC(=O)C1CCN(C(C)C(=O)NC(=O)NC2CCCCC2)CC1` (stereo not given) is “inactive”. The entry for `COc1ccc(Cl)cc1NC(=S)N1CCN(c2ccccc2)CC1` is “inactive”; for `CCOc1ccc(NC(=O)NC2(C(=O)N3CCCCC3)CCCCC2)cc1` it is “inactive”. The entry for `CCCn1c(-c2ccc(OC)cc2)cnc1SCC(=O)Nc1nc(C)c(C)s1` is “inactive”; for `CCOc1ccc(CCNC(=O)c2cc3sccc3n2Cc2ccc(-n3cncn3)cc2)cc1OCC` it is “inactive”; for `O=C(NC1CCCc2c1cnn2-c1ccc(F)cc1F)C1CCCCN1` (stereo not given) it is “inactive”. For `COc1ccc(-c2csc(NC(=O)CSc3nnc(Nc4ccccc4)s3)n2)cc1`, the Potency result is “inactive”. As for `CCOc1ccc(CCNC(=O)C2CCCCC2)cc1OCC`, the entry is “inactive”; as for `COc1cc(Nc2ncc(F)c(Nc3ccc4c(n3)NC(=O)C(C)(C)O4)n2)cc(OC)c1OC`, “inactive”. The entry for `O=C(O)CCc1ccc(NCc2cccc(Oc3ccccc3)c2)cc1` is “inactive”; for `Cc1cccc(Nc2nnc(SCC(=O)Nc3nc(-c4ccc(F)cc4)cs3)s2)c1` it is “inactive”. In the case of `CCOc1ccc(CCNC(=O)c2ccc(C3(C(F)(F)F)N=N3)cc2)cc1OCC`, the Potency result is “inactive”.

For the molecule `COc1ccc(-c2csc(NC(=O)CSc3nnc(NC4CC4)s3)n2)cc1OC`, the Potency result is “inactive”.

Take `O=C(NC1CCCc2c1cnn2-c1ccc(F)cc1F)c1ccccn1` (stereo not given): the Potency is 9.96 µM (active) and 8.88 µM (active).
